Data from PubChem BioAssay (NCATS).
Results filed as inconclusive are left out. Calls of active or inactive are those of the source. Unless noted, calls come from the whole dose curve; as a rule, active = well fitted curve in the direction sought with a large enough effect; inconclusive = small, poorly fitted or top-dose-only effect, or another doubt; inactive = no such curve, though single readings can be large; an effect the other way counts as inactive or inconclusive.

Experiments:
[1] = qHTS for inhibitors of adenylyl cyclases using a fission yeast platform: a pilot screen against the NCATS LOPAC library (AID 1347410);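 note: plate controls were DMSO vehicle for no effect and DPI positive control for full effect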
Outline: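 GFP from fbp1-GFP reporter, read by Acumen laser cytometry, indicates AC inhibition in fission yeast expressing AC9, GNAS and PDE4D2. Cells grown 18 h in the dark at 30C with compounds, final up to 57 uM.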

[2] = Validation qHTS assay for inhibitors of Activation Induced Cytidine Deaminase (AID): UDG Counterscreen signal (AID 1347427); note: 0% is about no effect
Outline: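 Counterscreen read of UDG activity (2 U/mL, 4/3x) in the FRET deamination format with AID (1 uM, 4/3x), DJC20/DJC23 substrates (250 nM, 4x), 4 h at room temperature. NaOH stop, fluorescence at 560 ex/665 em.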

[3] = target: Single-stranded DNA cytosine deaminase (Homo sapiens) (UniProt Q9GZX7); assay: Validation qHTS assay for inhibitors of Activation Induced Cytidine Deaminase (AID): AID signal (AID 1347429); note: % is set by controls: 0 for no effect and ±100 for the full control effect
Sequence of Single-stranded DNA cytosine deaminase (Homo sapiens) (Q9GZX7 whole entry, looked up): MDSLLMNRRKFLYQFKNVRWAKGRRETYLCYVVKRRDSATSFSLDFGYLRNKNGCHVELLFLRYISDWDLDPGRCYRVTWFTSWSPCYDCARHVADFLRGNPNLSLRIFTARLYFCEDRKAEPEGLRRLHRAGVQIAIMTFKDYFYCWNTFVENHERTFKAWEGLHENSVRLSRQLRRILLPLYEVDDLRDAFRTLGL
Outline: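 FRET deamination assay: 1 uM AID (4/3x stock) with UDG, compound up to 114 uM, then 250 nM DJC20/DJC23 substrate (4x stock) for 4 hr at room temperature. NaOH added, 30 min; fluorescence read 540/590 nm.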

[4] = target: Calcium and integrin-binding protein 1 (Homo sapiens) (UniProt Q99828); assay: Validation qHTS for Identification of Calcium Integrin Binding protein 1 (CIB1) Competitor (AID 1508618); note: % is set by controls: 0 for no effect and ±100 for the full control effect
Sequence of Calcium and integrin-binding protein 1 (Homo sapiens) (Q99828 whole entry, looked up): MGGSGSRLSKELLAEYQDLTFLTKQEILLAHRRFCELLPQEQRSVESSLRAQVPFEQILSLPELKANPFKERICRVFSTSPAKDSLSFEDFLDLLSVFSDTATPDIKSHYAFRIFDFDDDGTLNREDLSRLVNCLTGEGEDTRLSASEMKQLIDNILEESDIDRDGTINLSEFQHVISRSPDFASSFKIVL
Outline: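 Displacement of FITC-alphaIIb peptide (100 nM) from CIB1-GST (1 uM) is monitored by polarization in quantitative HTS format; buffer carries 5 mM CaCl2 and 125 mM NaCl at pH 7.4, incubations are at room temperature.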

[5] = target: Calcium and integrin-binding protein 1 (Homo sapiens) (UniProt Q99828); assay: Primary qHTS for Identification of Calcium Integrin Binding Protein 1 (CIB1) Competitor (AID 1508620);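 note: GST tagged CIB1 binding a fluorescein labelled alphaIIb integrin peptide tracer; top concentration of the series differs between compounds; % is set by controls: 0 for no effect and ±100 for the full control effect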
Outline: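 Fluorescence polarization competition: GST-tagged CIB1 (1 uM final) preincubated with compound 15 min at room temperature, then FITC-labelled alphaIIb peptide (100 nM final) added. After 15 min at room temperature, polarization read at Ex 480/Em 540.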

[6] = Primary qHTS for small molecule stabilizers of the endoplasmic reticulum resident proteome: Secreted ER Calcium Modulated Protein (SERCaMP) assay (AID 1508630); note: % is set by controls: 0 for no effect and ±100 for the full control effect
Outline: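 GLuc-SERCaMP-expressing SH-SY5Y cells, pretreated 16 h with compound, are challenged with thapsigargin to empty ER calcium stores; after 4 h, coelenterazine is added directly to the medium and luminescence is imaged.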

Papain (Carica papaya) = Papain (Carica papaya) (UniProt P00784); assay: Primary qHTS assay for inhibitors of the protease papain (AID 1645873);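 note: papain turnover of Z-FR-AMC read as the AMC fluorescence gain over 10 min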; note: potency is the fitted concentration of half-maximal effect
Sequence of Papain (Carica papaya) (P00784 whole entry, looked up): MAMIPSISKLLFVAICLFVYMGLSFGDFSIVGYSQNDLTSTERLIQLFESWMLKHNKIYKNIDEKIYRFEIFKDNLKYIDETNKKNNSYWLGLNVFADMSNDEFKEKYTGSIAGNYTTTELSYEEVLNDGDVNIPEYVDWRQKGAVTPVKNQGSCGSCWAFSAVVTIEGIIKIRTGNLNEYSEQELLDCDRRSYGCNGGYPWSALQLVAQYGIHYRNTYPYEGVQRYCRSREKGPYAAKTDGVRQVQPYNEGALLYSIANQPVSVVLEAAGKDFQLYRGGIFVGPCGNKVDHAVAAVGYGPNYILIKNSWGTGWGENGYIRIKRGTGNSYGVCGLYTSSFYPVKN

[7] = qHTS to identify inhibitors of the type 1 interferon - major histocompatibility complex class I in skeletal muscle: primary screen against the NCATS Mechanism Interrogation Plate v5.0 (MIPE) Libary (AID 1347411); note: nearly all actives have a fitted effect of over 65% in size; note: potency is the fitted concentration of half-maximal effect
Outline: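 Immortalized human myoblasts (C25cl48) with HiBit knocked into endogenous HLA-B*08:01 were stimulated with 4 ng/ml IFN-beta and given compounds in 11-point 1:3 titration from 46 uM. After 24 h at 37 C, lytic HiBiT luminescence was read.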

[8] = target: Protein phosphatase 1D (Homo sapiens) (UniProt O15297); assay: RapidFire Mass Spectrometry qHTS Assay for Modulators of WT P53-Induced Phosphatase 1 (WIP1) (AID 1347424);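 note: amount of dephosphorylated VEPPL-S-QETFS peptide product formed by WIP1; series mostly up to about 63 µM; plate controls were DMSO wells for no effect and GSK830371 inhibitor control at 10 µM for full effect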
Sequence of Protein phosphatase 1D (Homo sapiens) (O15297 whole entry, looked up): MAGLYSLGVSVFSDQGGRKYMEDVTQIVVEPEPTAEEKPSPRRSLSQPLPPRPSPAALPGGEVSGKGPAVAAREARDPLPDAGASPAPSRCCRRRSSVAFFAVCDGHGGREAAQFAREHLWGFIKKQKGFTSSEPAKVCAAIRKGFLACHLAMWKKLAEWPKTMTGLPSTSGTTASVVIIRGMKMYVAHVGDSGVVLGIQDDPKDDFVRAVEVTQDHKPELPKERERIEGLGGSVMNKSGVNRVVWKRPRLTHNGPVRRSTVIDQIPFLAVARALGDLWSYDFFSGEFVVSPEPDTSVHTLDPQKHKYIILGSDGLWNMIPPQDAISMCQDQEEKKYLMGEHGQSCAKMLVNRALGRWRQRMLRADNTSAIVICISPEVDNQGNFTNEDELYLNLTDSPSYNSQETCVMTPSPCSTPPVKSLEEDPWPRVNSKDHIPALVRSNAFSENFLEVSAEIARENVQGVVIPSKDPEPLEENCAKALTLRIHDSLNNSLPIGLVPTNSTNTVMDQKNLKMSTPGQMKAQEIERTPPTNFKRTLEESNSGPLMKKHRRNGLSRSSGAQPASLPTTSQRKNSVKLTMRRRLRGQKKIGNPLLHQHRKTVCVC
Outline: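 10 nM WIP1 preincubated with compounds 1 hr at room temperature in pH 7.5 Tris buffer with 30 mM MgCl2, 1 mM TCEP; 2 uM VEPPL-pS-QETFS phosphopeptide for 5 min, formic acid quench; dephosphorylated product quantified by RapidFire MS against labelled standard.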

[9] = target: Protein phosphatase 1D (Homo sapiens) (UniProt O15297); assay: Rhodamine-PBP qHTS Assay for Modulators of WT P53-Induced Phosphatase 1 (WIP1) (AID 1347425); note: % of control where 0% means no effect
Outline: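 5 nM WIP1 + 10 uM Rh-PBP, 50 mM Tris pH 7.5, 30 mM MgCl2, 1 mM TCEP, 0.1 mM EGTA, BSA; cpds pinned, 1 hr RT; + 10 uM phosphopeptide; fluorescence 1-min reads x 11 min; delta = f1 - f0.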

[10] = Primary qHTS for inhibitors of La Crosse Virus (LACV) - induced cell death in SH-SY5Y cells (AID 1508616);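 note: top concentration of the series differs between compounds; 0% = infected DMSO wells and 100% = uninfected DMSO wells; higher means more rescue of cells from virus-induced death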
Outline: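 SH-SY5Y cells (6000/well) plated 24 h, then given compounds by pin transfer and LACV at 0.01 MOI for 6 days at 37C. Viability measured by ATPLite luminescence, normalized to infected DMSO and uninfected DMSO.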

[11] = A High-Content qHTS Against Drug Library for the Identification of Small Molecules that Inhibit DYT1 Early Onset Primary Dystonia-Associated Cell Pathology (AID 1645839; calls by dose curve; note: series mostly up to about 46 µM)
Outline: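 Flp-In T-REx 293 cells with tetracycline-inducible EGFP-delE hTOR1A (WT EGFP-hTOR1A as reference), 800 cells/well; compound added with tetracycline, 48 h at 37 C. Fixed, permeabilized cells imaged; %pathology (punctate TorsinA) primary, cell count counterscreen.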

[12] = target: Cytochrome P450 2D6 (Homo sapiens) (UniProt P10635); assay: Cytochrome P450 family 2 subfamily D member 6 (CYP2D6) small molecule antagonists: luciferase biochemical (cell-free) qHTS assay (AID 1645840; active = well fitted curve in the direction sought with a large enough effect in the repeat runs; an effect the other way counts as inactive or inconclusive; note: nearly all actives have a fitted effect of over 55% in size; note: potency is the fitted concentration of half-maximal effect)
Sequence of Cytochrome P450 2D6 (Homo sapiens) (P10635 whole entry, looked up): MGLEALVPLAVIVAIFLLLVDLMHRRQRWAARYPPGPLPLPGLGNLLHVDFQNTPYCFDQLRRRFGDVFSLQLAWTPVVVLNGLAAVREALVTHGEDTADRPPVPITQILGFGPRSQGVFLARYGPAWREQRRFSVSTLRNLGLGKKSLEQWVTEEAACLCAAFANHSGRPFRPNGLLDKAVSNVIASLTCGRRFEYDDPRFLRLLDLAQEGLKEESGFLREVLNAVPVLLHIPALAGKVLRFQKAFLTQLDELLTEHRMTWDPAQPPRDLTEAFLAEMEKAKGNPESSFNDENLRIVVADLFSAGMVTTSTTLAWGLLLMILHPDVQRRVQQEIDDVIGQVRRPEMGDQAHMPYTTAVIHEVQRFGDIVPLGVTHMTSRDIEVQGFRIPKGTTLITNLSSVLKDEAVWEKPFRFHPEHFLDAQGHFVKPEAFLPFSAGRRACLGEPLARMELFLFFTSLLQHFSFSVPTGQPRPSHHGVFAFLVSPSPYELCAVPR
Outline: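 P450-Glo luminescent screen: recombinant CYP2D6 enzyme–proluciferin substrate mix preincubated with compound 10 min at room temperature, then NADPH regeneration added for 1 h at room temperature. Detection reagent added for 20 min; luciferin light read as relative luminescence units.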

[13] = target: Cytochrome P450 3A4 (Homo sapiens) (UniProt P08684); assay: Cytochrome P450 family 3 subfamily A member 4 (CYP3A4) small molecule antagonists: luciferase qHTS assay (AID 1645841; active = well fitted curve in the direction sought with a large enough effect in the repeat runs; an effect the other way counts as inactive or inconclusive; note: nearly all actives have a fitted effect of over 45% in size)
Sequence of Cytochrome P450 3A4 (Homo sapiens) (P08684 whole entry, looked up): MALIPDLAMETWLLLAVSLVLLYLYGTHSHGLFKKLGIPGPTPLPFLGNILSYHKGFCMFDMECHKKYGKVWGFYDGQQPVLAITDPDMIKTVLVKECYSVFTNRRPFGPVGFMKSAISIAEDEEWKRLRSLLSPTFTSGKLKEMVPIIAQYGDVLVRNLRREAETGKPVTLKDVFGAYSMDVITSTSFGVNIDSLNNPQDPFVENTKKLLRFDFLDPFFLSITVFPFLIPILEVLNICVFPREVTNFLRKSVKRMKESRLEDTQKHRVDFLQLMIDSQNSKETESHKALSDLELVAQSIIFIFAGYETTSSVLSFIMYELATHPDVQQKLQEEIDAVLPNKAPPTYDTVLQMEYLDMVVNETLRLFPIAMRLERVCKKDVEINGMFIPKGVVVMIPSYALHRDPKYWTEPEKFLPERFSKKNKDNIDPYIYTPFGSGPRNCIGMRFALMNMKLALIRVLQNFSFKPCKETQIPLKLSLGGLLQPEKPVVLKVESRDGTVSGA
Outline: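 P450-Glo CYP3A4 enzyme with proluciferin substrate preincubated 10 min with compound at room temperature, then NADPH regeneration 1 h. Luciferin detection reagent added for 20 min; luminescence recorded. Ketoconazole positive control.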

[14] = target: Cytochrome P450 2C9 (Homo sapiens) (UniProt P11712); assay: Cytochrome P450 family 2 subfamily C member 9 (CYP2C9) small molecule antagonists: luciferase biochemical (cell-free) qHTS assay (AID 1645842; active = well fitted curve in the direction sought with a large enough effect in the repeat runs; an effect the other way counts as inactive or inconclusive; note: nearly all actives have a fitted effect of over 55% in size; note: potency is the fitted concentration of half-maximal effect)
Sequence of Cytochrome P450 2C9 (Homo sapiens) (P11712 whole entry, looked up): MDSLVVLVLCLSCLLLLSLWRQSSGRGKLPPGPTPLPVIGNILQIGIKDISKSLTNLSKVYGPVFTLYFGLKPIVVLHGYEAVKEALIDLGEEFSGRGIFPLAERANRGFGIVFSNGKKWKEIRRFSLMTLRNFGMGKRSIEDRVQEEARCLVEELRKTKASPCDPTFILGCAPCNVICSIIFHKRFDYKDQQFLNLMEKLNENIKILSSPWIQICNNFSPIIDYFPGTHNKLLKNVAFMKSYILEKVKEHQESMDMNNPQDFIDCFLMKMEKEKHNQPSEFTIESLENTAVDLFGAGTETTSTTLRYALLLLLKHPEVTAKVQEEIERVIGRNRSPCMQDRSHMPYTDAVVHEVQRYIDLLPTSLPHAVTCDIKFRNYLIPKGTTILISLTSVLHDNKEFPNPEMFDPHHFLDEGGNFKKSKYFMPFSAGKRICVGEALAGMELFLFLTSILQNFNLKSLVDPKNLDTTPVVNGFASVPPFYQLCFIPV
Outline: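 Luminescence, after 20 min with luciferin detection reagent, reflected CYP2C9 turnover during a 1 h NADPH-driven reaction at 37C. Enzyme-substrate mix contained 0.4% bovine serum albumin and was preincubated with compound 10 min at room temperature.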

[15] = Counterscreen qHTS for small molecule stabilizers of the endoplasmic reticulum resident proteome: GLuc-NoTag assay (AID 1508627);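 note: SH-SY5Y cells given compound then 100 nM thapsigargin to empty ER calcium; series mostly up to about 76 µM; 0% = thapsigargin alone and -100% = DMSO vehicle control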
Outline: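 SH-SY5Y cells stably expressing constitutively secreted GLuc without SERCaMP tag, exposed to compound for 19 hr, then to 100 nM thapsigargin for 4 hr at 37C. Medium luciferase was read by coelenterazine luminescence without lysis.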

[16] = Confirmatory qHTS for small molecule stabilizers of the endoplasmic reticulum resident proteome: Secreted ER Calcium Modulated Protein (SERCaMP) assay (AID 1508628); note: series mostly up to about 76 µM; % is set by controls: 0 for no effect and ±100 for the full control effect; nearly all actives have a fitted effect of over 40% in size
Outline: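 SH-SY5Y cells stably expressing GLuc-SERCaMP, treated 16 h with compound (primary 1.53, 7.67, 38.3 uM; confirmation 11 concentrations, up to 76.6 uM), then 100 nM thapsigargin for 4 h. Secreted Gaussia luciferase in medium read by coelenterazine luminescence.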

[17] = Cell Viability qHTS for small molecule stabilizers of the endoplasmic reticulum resident proteome (AID 1508629); conditions: cell viability counter-screen, 100 nM thapsigargin for final 4 h

COc1cc2nc(N3CCCN(C)CC3)nc(NC3CCN(Cc4ccccc4)CC3)c2cc1OC
inactive: outcome [1] | outcome [2] | outcome [3] | outcome [4] | outcome [5] | Potency [6]
active: Potency (Papain (Carica papaya)) 25.1 µM

CNC1CCCN(c2c(F)cc3c(=O)c(C(=O)O)cn(C4CC4)c3c2OC)C1 (stereo unspecified)
inactive: Potency [7] | outcome [8] | outcome [9] | Potency [10] | outcome [5] | Potency [6] | Potency [11] | Potency [12] | outcome [13] | Potency [14]

CC(C)NCC(O)c1ccc(NS(C)(=O)=O)cc1 (stereo unspecified)
inactive: outcome [1] | Potency [7] | outcome [2] | outcome [3] | Potency [10] | outcome [4] | outcome [5] | Potency [6] | Potency (Papain (Carica papaya))

COc1ccc(C(=O)CC(=O)c2ccc(C(C)(C)C)cc2)cc1
inactive: Potency [7] | outcome [8] | outcome [9] | Potency [10] | outcome [5] | Potency [6] | Potency [11] | Potency [12] | Potency [14]

CC1CC2C3CCC4=CC(=O)C=C[C@]4(C)[C@@]3(F)[C@@H](O)C[C@]2(C)[C@@]1(O)C(=O)CO (stereo partly specified)
inactive: outcome [1] | outcome [2] | outcome [3] | outcome [4] | outcome [5] | Potency (Papain (Carica papaya))

CCOc1cc(N)c(Cl)cc1C(=O)NCC1CN(Cc2ccc(F)cc2)CCO1 (stereo unspecified)
active: Potency [12] 15.5 µM
inactive: Potency [7] | outcome [8] | outcome [9] | Potency [10] | outcome [5] | outcome [15] | Potency [16] | max response [17] -7.94% | Potency [6] | Potency [14]

CCN(CC)CCn1c(=O)c(Cc2ccc(OC)cc2)nc2ccccc21
inactive: outcome [1] | Potency [7] | outcome [2] | outcome [3] | outcome [4] | outcome [5] | Potency [14] | Potency (Papain (Carica papaya))
active: Potency [12] 7.56 µM

CCN(CC)CC#CCOC(=O)C(O)(c1ccccc1)C1CCCCC1 (stereo unspecified)
active: Potency [12] 3.01 µM | Potency [14] 7.56 µM
inactive: outcome [1] | outcome [2] | outcome [3] | Potency [10] | Potency (Papain (Carica papaya))

CC(=O)CC(c1ccccc1)c1c(O)c2ccccc2oc1=O (stereo unspecified)
active: Potency [7] 13.1 µM
inactive: outcome [8] | outcome [9] | Potency [10] | outcome [5] | Potency [6] | Potency [11] | Potency [12]

OCc1ccc(-c2nn(Cc3ccccc3)c3ccccc23)o1
inactive: outcome [1] | Potency [7] | outcome [2] | outcome [3] | outcome [4] | outcome [5] | Potency [6]
active: Potency (Papain (Carica papaya)) 25.1 µM

CC[C@H](C)C(=O)O[C@H]1C[C@@H](C)C=C2C=C[C@H](C)[C@H](CC[C@@H]3C[C@@H](O)CC(=O)O3)[C@H]21
inactive: Potency [7] | outcome [8] | outcome [9] | Potency [10] | outcome [5] | Potency [6] | Potency [11]
